Experimental data as given in PubChem BioAssay (NCATS).
Records with an inconclusive call do not appear. Where a call stands in place of a potency, no number is given. Calls of active or inactive are those of the source. The call rests on the fitted dose curve; in most records, active means well fitted curve in the direction sought with a large enough effect; inconclusive means small, poorly fitted or top-dose-only effect, or another doubt; inactive means no such curve, though single readings can be large; an effect the other way counts as inactive or inconclusive.

Tested on: not listed separately
Assay: Cell Viability - LYMP2-018 (AID 985);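 further: compound exposure lasted 24 hr at 37 °C; nearly all actives have a fitted effect of over 50% in size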
Conditions: LYMP2-018 lymphoblastoid cells, viability (qHTS); series mostly up to 92.2 µM
Outline: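 Acute cytotoxicity is scored as a concentration-dependent drop in intracellular ATP after 24 hr exposure of the lymphoblastoid line in complete culture medium, measured by luciferase luminescence. Potency is expressed as AC50 from Hill modelling.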
For `O=c1[nH]cnc2[nH]ncc12`, the outcome was “inactive”. In the case of `NC(N)=NC(=O)c1nc(Cl)c(N)nc1N`, the outcome is reported as “inactive”. With `CCCC(CCC)C(=O)O` the outcome was “inactive”. With `CC(=O)Oc1ccccc1C(=O)O` the outcome was “inactive”. With `NC(=O)c1cnccn1` the outcome was “inactive”.

Tested on: not listed separately
Assay: Cell Viability - LYMP2-020 (AID 986);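 further: cells exposed to compound for 24 h at 37 °C; nearly all actives have a fitted effect of over 55% in size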
Conditions: series mostly up to 92.2 µM
Outline: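 Acute cytotoxicity in a human lymphoblastoid line is scored as a concentration-dependent fall in cellular ATP after 24 hr at 37 C in complete medium. The positive control is tetraoctylammonium bromide, and potency is given as Hill-fit AC50.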
For `O=c1[nH]cnc2[nH]ncc12`, the outcome was “inactive”. For `CCCC(CCC)C(=O)O`, the outcome was “inactive”. In the case of `CC(=O)Oc1ccccc1C(=O)O`, the outcome is reported as “inactive”. In the case of `NC(=O)c1cnccn1`, the outcome is reported as “inactive”.

Tested on: not listed separately
Assay: Cell Viability - LYMP2-022 (AID 987);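 further: cells exposed to compound for 24 hr; nearly all actives have a fitted effect of over 55% in size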
Conditions: LYMP2-022 lymphoblastoid cell viability; series mostly up to 92.2 µM
Outline: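 Acute toxicity in a human lymphoblastoid line is scored as decreased intracellular ATP after 24 hr compound treatment at 37 C. ATP is measured by CellTiter-Glo luminescence; curves are fitted with the Hill equation to give AC50.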
For `O=c1[nH]cnc2[nH]ncc12`, the outcome was “inactive”. For `NC(N)=NC(=O)c1nc(Cl)c(N)nc1N`, the outcome was “inactive”. For `CCCC(CCC)C(=O)O`, the outcome was “inactive”. With `CC(=O)Oc1ccccc1C(=O)O` the outcome was “inactive”. In the case of `NC(=O)c1cnccn1`, the outcome is reported as “inactive”.

Tested on: not listed separately
Assay: Cell Viability - LYMP2-024 (AID 988);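 further: cells exposed to compound for 24 hr at 37 °C; nearly all actives have a fitted effect of over 60% in size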
Conditions: LYMP2-024 lymphoblastoid cell viability; series mostly up to 92.2 µM
Outline: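 Acute toxicity is measured as concentration-dependent loss of intracellular ATP in a human lymphoblastoid line treated 24 hours at 37 C. Luciferase luminescence quantifies ATP; AC50 values come from standard Hill-equation modelling.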
For `O=c1[nH]cnc2[nH]ncc12`, the outcome was “inactive”. In the case of `NC(N)=NC(=O)c1nc(Cl)c(N)nc1N`, the outcome is reported as “inactive”. For `CCCC(CCC)C(=O)O`, the outcome was “inactive”. For `CC(=O)Oc1ccccc1C(=O)O`, the outcome was “inactive”. For `NC(=O)c1cnccn1`, the outcome was “inactive”.

Tested on: not listed separately
Assay: Cell Viability - LYMP2-026 (AID 989);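 further: cells exposed to compound for 24 h at 37 °C; nearly all actives have a fitted effect of over 50% in size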
Conditions: LYMP2-026 lymphoblastoid cell viability, qHTS; series mostly up to 92.2 µM
Outline: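 Concentration-dependent loss of intracellular ATP in human lymphoblastoid cells after 24 hr at 37 C, quantified by luciferase luminescence. AC50 derived from standard Hill equation.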
In the case of `O=c1[nH]cnc2[nH]ncc12`, the outcome is reported as “inactive”. For `NC(N)=NC(=O)c1nc(Cl)c(N)nc1N`, the outcome was “inactive”. With `CCCC(CCC)C(=O)O` the outcome was “inactive”. With `CC(=O)Oc1ccccc1C(=O)O` the outcome was “inactive”. For `NC(=O)c1cnccn1`, the outcome was “inactive”.

Target: Alpha-galactosidase A (Homo sapiens) (UniProt P06280)
Sequence (P06280 whole entry, looked up): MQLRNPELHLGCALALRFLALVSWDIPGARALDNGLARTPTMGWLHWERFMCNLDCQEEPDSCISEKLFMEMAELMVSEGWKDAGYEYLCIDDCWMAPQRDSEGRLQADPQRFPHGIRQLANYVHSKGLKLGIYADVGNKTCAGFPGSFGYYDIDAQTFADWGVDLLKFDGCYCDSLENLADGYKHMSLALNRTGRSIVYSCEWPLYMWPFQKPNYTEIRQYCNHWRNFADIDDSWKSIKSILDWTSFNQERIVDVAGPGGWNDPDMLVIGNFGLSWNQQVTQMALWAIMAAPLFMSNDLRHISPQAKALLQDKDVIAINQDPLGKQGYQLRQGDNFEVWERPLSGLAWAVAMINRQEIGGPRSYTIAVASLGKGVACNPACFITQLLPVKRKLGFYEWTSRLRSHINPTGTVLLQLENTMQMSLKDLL
Assay: Counterscreen for Glucocerebrosidase Inhibitors: qHTS Assay for Human alpha-Galactosidase at pH 4.5 (AID 992)
Conditions: purified enzyme, fluorogenic substrate; series mostly up to 76.9 µM
Outline: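 Read-out is 4-methylumbelliferone fluorescence (365 nm excitation, 440 nm emission) after a pH 10 NaOH/glycine stop. Reactions held 2 nM enzyme and 80 uM substrate at pH 4.5 for 20 min at room temperature.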
In the case of `NC[C@H](O)c1ccc(O)c(O)c1`, the outcome is reported as “inactive”. For `O=c1[nH]cnc2[nH]ncc12`, the outcome was “inactive”. In the case of `CCOC(=O)C1=C[C@@]2(CC)CCCN3CCc4c(n1c1ccccc41)[C@H]32`, the outcome is reported as “inactive”. With `CNC[C@H](O)c1cccc(O)c1` the outcome was “inactive”. With `NC(N)=NC(=O)c1nc(Cl)c(N)nc1N` the outcome was “inactive”. For `CCCC(CCC)C(=O)O`, the outcome was “inactive”. For `Cc1cnc(NC(=O)C2=C(O)c3ccccc3S(=O)(=O)N2C)s1`, the outcome was “inactive”. In the case of `C[C@]12CCC(=O)C=C1CC[C@@H]1[C@@H]2[C@@H](O)C[C@@]2(C)[C@H]1CC[C@]2(O)C(=O)CO`, the outcome is reported as “inactive”. In the case of `O=NN(CCCl)C(=O)NCCCl`, the outcome is reported as “inactive”. For `O=c1n(CCCN2CCN(c3cccc(Cl)c3)CC2)nc2ccccn12`, the outcome was “inactive”. For `Nc1nc2c(ncn2COCCO)c(=O)[nH]1`, the outcome was “inactive”. In the case of `O=C1CCc2cc(OCCCCc3nnnn3C3CCCCC3)ccc2N1`, the outcome is reported as “inactive”. With `CC(=O)Oc1ccccc1C(=O)O` the outcome was “inactive”. For `NCCc1ccc(O)c(O)c1`, the outcome was “inactive”. For `C1COC(NC(C2CC2)C2CC2)=N1`, the outcome was “inactive”. For `OC(CN1CCC(Cc2ccc(F)cc2)CC1)c1ccc(Cl)cc1` (centres undefined), the outcome was “inactive”. For `Cc1cn[nH]c1`, the outcome was “inactive”. For `CCCCNc1cc(C(=O)O)cc(S(N)(=O)=O)c1Oc1ccccc1`, the outcome was “inactive”. With `CC(C)(Sc1ccc(CCN(CCCCC2CCCCC2)C(=O)NC2CCCCC2)cc1)C(=O)O` the outcome was “inactive”. With `NC(=O)c1cnccn1` the outcome was “inactive”. With `N=c1nc(N2CCCCC2)cc(N)n1O` the outcome was “inactive”. In the case of `N[C@@H]1CONC1=O`, the outcome is reported as “inactive”. In the case of `CC(C)NCC(O)COc1ccc(COCCOC(C)C)cc1` (centres undefined), the outcome is reported as “inactive”. With `Cc1[nH]c(=O)c(C#N)cc1-c1ccc2nccn2c1` the outcome was “inactive”. With `CCOC(=O)N1CCC(=C2c3ccc(Cl)cc3CCc3cccnc32)CC1` the outcome was “inactive”.
